# Measurements: PubChem BioAssay
# Calls of active or inactive are those of the source.
# Assays:
# [1] = compound effects on lung adenocarcinoma cell viability – A549, calcein-AM fluorescence, 48 h, basal, profiling panel (AID 1162); details: higher = more signal
# [2] = compound effects on differentiated 3T3-L1 adipocyte viability – cell-based, 3T3-L1 adipocytes, calcein-AM fluorescence, 48 h, basal, profiling panel (AID 1163); details: 3T3-L1 adipocytes viability, higher = more signal
# [3] = compound effects on hepatocellular carcinoma cell viability – HepG2, calcein-AM fluorescence, 48 h, basal, profiling panel (AID 1164); details: higher = more signal
# [4] = compound effects on multiple myeloma cell viability – MM1S, calcein-AM fluorescence, 48 h, basal, profiling panel (AID 1165); details: higher = more signal;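 further: viability of MM1S multiple myeloma cells under basal unstimulated conditions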
# [5] = calcein-AM signal in unstimulated myeloma cells – cell-based, calcein-AM fluorescence, 48 h, PK04 Diversity Set, profiling panel (AID 1166); details: RPMI8226 myeloma viability, higher = more signal;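 further: cells grown under basal conditions without added stimulus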
# [6] = JC-1 mitochondrial signal, unstimulated HepG2 cells – cell-based, JC-1 fluorescence, 24 h, 100 nL compound, profiling panel (AID 1167); details: HepG2 mitochondrial potential, higher = more signal
# [7] = JC-1 mitochondrial signal, unstimulated adipocytes – cell-based, JC-1 fluorescence, 3T3-L1 adipocytes, 24 h, 100 nL compound, profiling panel (AID 1168); details: JC-1 mitochondrial fluorescence, higher = more signal, called active from +8 up or from −8 down
# [8] = JC-1 mitochondrial signal, unstimulated myeloma cells – cell-based, JC-1 fluorescence, RPMI8226, 24 h, 100 nL compound, profiling panel (AID 1169); details: JC-1 mitochondrial potential fluorescence, higher = more signal
# [9] = JC-1 mitochondrial signal, unstimulated MM1S myeloma – cell-based, JC-1 fluorescence, 24 h, 100 nL compound, profiling panel (AID 1170); details: MM1S mitochondrial potential, higher = more signal
# [10] = resazurin metabolic signal in A549 cells – cell-based, resazurin fluorescence, 24 h, PK04 Diversity Set, profiling panel (AID 1171); details: A549 viability, higher = more signal, called active from +8 up or from −8 down
# Further: test concentration not given here.
SMILES,z-score [1],z-score [2],z-score [3],z-score [4],z-score [5],z-score [6],z-score [7],z-score [8],z-score [9],z-score [10]
COC(=O)c1c2oc(c1C(=O)OC)C(=O)N[C@H](Cc1ccccc1)Cn1cc(nn1)C1(CCCCC1)NC(=O)N[C@H](CO)CC2,0.78,0.705,0.286,0.977,0.943,0.381,0.621 (inactive),-0.662,-1.2,-0.547 (inactive)
O=C1NC(=O)C2C1C=CC(C(O)C(c1ccccc1)c1ccccc1)N2Nc1ccccn1 (stereo not given),0.795,-0.46,0.605,0.332,0.077,0.176,-0.219 (inactive),0.432,0.525,-0.0343 (inactive)
O=C(CS)NCCCCCCNC(=O)[C@H]1C[C@H]2C(=O)NCC(=O)N2[C@H]1c1cccc(OCCO)c1,-0.109,1.18,-0.232,-0.436,-1.09,-0.407,0.225 (inactive),0.211,-0.497,-0.15 (inactive)
COC(=O)[C@@]1(Cc2ccc(F)cc2)[C@H]2c3cc(C(=O)N(C)C)n(Cc4cccc5ccccc45)c3C[C@H]2CN1C(=O)c1ccccc1,-0.994,-0.296,0.156,-0.0591,-0.489,-0.0443,-2.25 (inactive),-0.207,-0.774,0.0731 (inactive)
COC(=O)c1ccc(OC)c(/C=C\CC(OC(=O)c2ccncc2)c2ccccc2)c1 (stereo not given),1.46,-0.347,1.04,-1.64,-1.5,0.615,0.202 (inactive),-0.177,0.148,0.271 (inactive)
COC(=O)C1=CC(CCCO)=CC(c2ccc(CN3CCCC3)cc2)N(C)C=C1C(=O)OC (stereo not given),0.71,-0.0962,0.204,0.608,0.433,0.91,0.735 (inactive),0.173,-0.537,-0.632 (inactive)
COc1ccc(-c2cc3c(c(CCc4ccccc4)n2)[Si](C(C)C)(C(C)C)O[C@H]3c2ccccc2)cn1,0.359,-0.724,1.27,-1.82,-2.55,-2.71,-0.904 (inactive),-0.405,-0.622,0.996 (inactive)
O=C1C2C=CC(C(O)c3ccccn3)N(Nc3ccc([N+](=O)[O-])cc3)C2C(=O)N1c1ccccc1 (stereo not given),-0.264,-0.723,0.19,-0.416,-0.737,-1.47,-1.83 (inactive),-0.187,-1.13,-0.0475 (inactive)
O=C1C2C=CC(C(O)C(c3ccccc3)c3ccccc3)N(Nc3ccccc3F)C2C(=O)N1c1ccccc1 (stereo not given),-0.486,-0.368,0.355,-1.33,-0.0284,-1.7,-1.3 (inactive),0.284,-0.73,-0.021 (inactive)
COC(=O)[C@@]1(Cc2ccc(F)cc2)[C@H]2c3cc(C(=O)N4CCCC4)n(CCSCCO)c3C[C@H]2CN1C(=O)c1ccccc1,-0.354,0.75,0.706,-1.58,-0.118,1.3,-1.3 (inactive),-0.00907,-0.303,-0.294 (inactive)
CC(C)(C)OC(=O)CC[C@]1(C(=O)N2CCOCC2)COC(c2ccc(OCCCO)cc2)=N1,0.204,-0.492,1.26,0.571,-0.785,2.31,-0.305 (inactive),-0.44,-0.143,0.216 (inactive)
COC(=O)[C@@]1(Cc2ccc(F)cc2)[C@@H]2C(=CC(=O)[C@H]2CC(=O)C(=O)N2CCCC2)CN1C(=O)c1ccccc1,-1.77,1.16,-1.32,-2.6,-4.29,3.9,-0.568 (inactive),-0.686,-2.82,-1.97 (inactive)
CCCCCN1CC=CC23O[C@@H]4/C=C\CCCOC(=O)C4[C@H]2C(=O)N(CCCCCO)[C@@H]3C1=O (stereo not given in full),0.386,1.96,-0.216,0.281,1.13,-0.116,1.24 (inactive),-0.21,-0.235,0.844 (inactive)
C=C(C)C1CN([C@H](CO)c2ccccc2)C(=O)/C1=C\c1ccccc1 (stereo not given in full),-0.121,1.55,0.0701,-0.313,-1.89,-1.11,0.0548 (inactive),0.354,-1.06,-0.846 (inactive)
[N-]=[N+]=NCc1ccccc1C[C@@]1(C(=O)NCCN2CCOCC2)N=C(c2ccc(OCCCO)cc2)O[C@@H]1c1ccccc1,0.0171,-0.221,-1.04,-2.72,-1.99,-0.3,0.556 (inactive),-1.18,-0.956,-0.112 (inactive)
